Source: PubChem
Shiga toxin inh = blocks Shiga toxin action in Vero cells. Vero cells, Shiga toxin protein synthesis inhibition reporter. inhibition, % at 38.7 µM. 290,000 tested, 9.2% active; in the data active = inhibition mostly above about 28%, no sharp cut-off; inactive = mostly below about 43%
Pf growth 48h = P. falciparum growth inhibition at 48 hours (one generation) | Potency, µM (top dose mostly 28.7 µM), actives largely listed as inhibitors | P. falciparum luciferase growth in erythrocytes, 48 h | 310,000 tested, 5.9% active
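Here the parasites carry a stable luciferase gene and grow inside erythrocytes in Albumax-based RPMI medium with compound for one erythrocytic cycle. Activity is scored as loss of luminescent signal.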
Pf growth 96h = P. falciparum growth inhibition at 96 hour, primary screen for plastid delayed-death inhibitors | 320,000 tested, 6.9% active | AID 504834 | P. falciparum luciferase reporter growth, 96 h | Potency, µM (series often up to 28.7 µM), usual class: inhibitors
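Luminescence readout: decreased luciferase signal marks inhibited growth of reporter-expressing P. falciparum in infected red cells (2% hematocrit, 0.05% parasitemia final), exposed to compound two generations (96 h, 37 C, 5% CO2).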
Cycloheximide cs = affects cycloheximide protein synthesis inhibition readout, counter-screen. 300,000 tested, 12% active. max response, %. AID 2314. cell reporter, cycloheximide protein synthesis inhibition counterscreen; in the data active = max response mostly above about 13%, no sharp cut-off; inactive = mostly below about 14%; also: read at 38.3 µM for the half of the compounds with a filed dose
NS1 inh = inhibitors of influenza NS1 protein function; Potency, µM (titrated, usually from 46.1 µM); 270,000 tested, 0.4% active; AID 2326; calls by dose curve; also: actives are rising curves; nearly all actives have a fitted effect of over 50% in size
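In this qHTS, NS1 from influenza A is expressed in budding yeast, where it slows growth. Cells are switched from glucose to 2% galactose medium (pH 6.0, -URA), treated with compound, and growth recovery is read at OD600.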
Of the large screens only hits and unclear results are named; the others gave an inactive call. A selection: hits, their analogues and other compounds. The true share with any hit is near 21%. Unless noted, calls follow the shape of the dose curve; as a rule, active = well fitted inhibition curve with a large enough effect; inconclusive = small, poorly fitted or top-dose-only effect, or another doubt; inactive = no such curve, though single readings can be large or run the other way.

COc1ccc(S(=O)(=O)CCc2nnc(NC(=O)c3ccc(F)cc3)s2)cc1	none
CCC(=O)N1CCc2cc(Br)cc(S(=O)(=O)NCC3CCCN3CC)c21 (centres undefined)	none
O=S(=O)(c1ccc(Cl)cc1)N1CCN(S(=O)(=O)c2ccc3c(c2)OCCO3)CC1	none (no result: Pf growth 48h, Pf growth 96h, NS1 inh)
CCOc1ccc(S(=O)(=O)N2CCN(CCNS(=O)(=O)c3ccc(C)cc3)CC2)cc1	Pf growth 48h inconclusive (no result: Shiga toxin inh, Cycloheximide cs, NS1 inh)
COc1ccc(CNC(=O)CSc2nc3cccnc3s2)cc1	Cycloheximide cs 15.0
CC1Cc2ccccc2N1C(=O)c1ccc2nccnc2c1 (centres undefined)	Pf growth 96h inconclusive
Cc1ccc(S(=O)(=O)N2CCN(C(=O)COC(=O)Cc3cccc(C(F)(F)F)c3)CC2)c(C)c1	none (no result: Shiga toxin inh, Cycloheximide cs, NS1 inh)
Cc1ccc(/C=N/NC(=O)c2ccc3c(c2)OCCO3)s1	Shiga toxin inh 55, Cycloheximide cs 38
COC(=O)c1ccc(COC(=O)C(CCS(C)(=O)=O)N2C(=O)c3ccccc3C2=O)cc1 (centres undefined)	Pf growth 96h 6.6µM
CCOC(=O)c1ccc(NC(=S)N2CCCC(C)C2)cc1 (centres undefined)	Shiga toxin inh 62, Pf growth 96h inconclusive, Cycloheximide cs 13
COc1ccc(OC)c(NC(=O)c2ccc(Cl)cc2)c1	none
c1nc2n(n1)C1=C(CCCC1)C1(CCCCC1)N2	Pf growth 48h inconclusive, Pf growth 96h 2.62µM (no result: NS1 inh)
CN(C)c1ccc(/C=N/Nc2ccc(-n3ccnc3)nn2)cc1	Pf growth 48h inconclusive (no result: Pf growth 96h)
Cc1ccc(NC(=O)c2nc(S(=O)(=O)Cc3ccccc3C)ncc2Cl)cc1C	Shiga toxin inh 39.0, Pf growth 96h inconclusive, Cycloheximide cs 37.2
O=C(c1ccco1)N1CCCC(Nc2ccc3c(c2)OCCO3)C1 (centres undefined)	Shiga toxin inh 85, Cycloheximide cs 43
O=C(CSCc1ccccc1)N1CCN(c2ccccc2)CC1	Shiga toxin inh active, Pf growth 96h inconclusive, Cycloheximide cs 46.6
Cc1cc(C(=O)N2CCN(c3ccc(F)cc3)CC2)on1	none
Cc1ccc(-n2nc(C)c3c(C)c(CCC(=O)O)c(C)nc32)cc1	Pf growth 96h inconclusive
COc1cc(C[C@@H]2C(=O)OC[C@H]2Cc2ccc(OC)c(OC)c2)ccc1O	none (no result: Shiga toxin inh, Cycloheximide cs, NS1 inh)
CCCCCc1cc(=O)oc2c(C(CCN3CCCCC3)c3ccc(OC)cc3)c(OC)cc(OC)c12 (centres undefined)	Pf growth 48h 3.29µM, Pf growth 96h 2.62µM
Cn1c(=Nc2ccc(N3CCOCC3)cc2)ccc2ccccc21	Pf growth 96h inconclusive
CCCc1cc(C(=O)NCc2ccco2)no1	Shiga toxin inh 72, Pf growth 96h 13µM, Cycloheximide cs 15 (no result: Pf growth 48h)
COc1ccc(/C=N\NC(=O)c2ccccc2Br)cc1COc1c(F)c(F)cc(F)c1F	none
COc1cc2[nH]c(=O)n(CCCCCC(=O)N3CCN(c4ccccc4)CC3)c(=O)c2cc1OC	Pf growth 48h 7.4µM
COc1ccccc1NC(=O)COC(=O)c1ccc(N2CCCC2=O)cc1	none (no result: Shiga toxin inh, Cycloheximide cs, NS1 inh)
Fc1ccc(Nc2nc(-c3cccnc3)cs2)cc1	Shiga toxin inh 146, Cycloheximide cs 48
COc1cc(OC)c2c(-c3cccc(-c4ccc(N(C)C)cc4)c3)cc(=O)oc2c1	Shiga toxin inh active, Cycloheximide cs 37 (no result: Pf growth 48h, Pf growth 96h, NS1 inh)
Cc1ccc(NC(=O)CCNS(=O)(=O)c2ccc3c(c2)CCC(=O)N3)cc1C	Pf growth 96h inconclusive
Cc1ccccc1C(=O)NC(=S)Nc1ccccc1C(=O)O	Pf growth 96h 10.4µM
O=C(N/C=C/c1ccccc1)Nc1ccc(Cl)cc1	Shiga toxin inh 198, Cycloheximide cs 74
COc1ccc2c(c1)CCc1c-2n[nH]c1C(=O)O	Pf growth 96h inconclusive
Cc1cccc(C(=O)N2CCN(c3ccc([N+](=O)[O-])c(N4CCOCC4)c3)CC2)c1	Pf growth 48h inconclusive, Pf growth 96h inconclusive
O=C(c1ccco1)N1CCN(/C(=N/S(=O)(=O)c2cccs2)c2ccccc2Cl)CC1	Pf growth 96h inconclusive
